MLL AF4-AF9 inh = inhibitors of AF4 peptide binding to AF9, primary screen, biochemical, AlphaScreen, biotin-AF4 peptide, FLAG-AF9, single point; inhibition, % at 10 µM; 0.47% of 350,000 active; AID 651704, 2012;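 active = every replicate reaching a set inhibition limit, whatever the replicate mean, cut at about 25% in these data; inconclusive = mean inhibition reaches that limit but some replicates miss it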;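 note: 0% = plate neutral control median and 100% = total signal loss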
Target sequence (P42568 whole entry, looked up): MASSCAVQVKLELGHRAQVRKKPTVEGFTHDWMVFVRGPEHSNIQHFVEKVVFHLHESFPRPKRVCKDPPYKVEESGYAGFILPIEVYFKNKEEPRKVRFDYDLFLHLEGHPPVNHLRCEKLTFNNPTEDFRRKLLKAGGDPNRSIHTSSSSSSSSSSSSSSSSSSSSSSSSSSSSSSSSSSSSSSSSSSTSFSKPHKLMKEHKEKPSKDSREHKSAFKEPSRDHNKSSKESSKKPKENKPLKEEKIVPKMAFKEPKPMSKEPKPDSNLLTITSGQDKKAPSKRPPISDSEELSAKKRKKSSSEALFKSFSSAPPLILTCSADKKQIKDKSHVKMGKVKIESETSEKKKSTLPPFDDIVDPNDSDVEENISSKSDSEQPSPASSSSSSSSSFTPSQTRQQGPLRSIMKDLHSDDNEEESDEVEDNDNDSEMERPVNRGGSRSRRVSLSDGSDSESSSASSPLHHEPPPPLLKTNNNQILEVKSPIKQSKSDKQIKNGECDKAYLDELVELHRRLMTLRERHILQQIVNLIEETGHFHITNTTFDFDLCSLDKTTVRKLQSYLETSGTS
ERAP1 HTS inh = human ERAP1 aminopeptidase inhibitors, primary screen, biochemical, single point, plate reader; 0.15% of 340,000 active; AID 652197, 2013; Endoplasmic reticulum aminopeptidase 1 (Homo sapiens), Q9NZ08; recombinant ERAP1, Leu-AMC fluorescence, 60 min; inhibition, % at 10.7 µM;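 active = mean replicate inhibition of at least 30%, or all replicates individually reaching that 30% level; inactive = mean below 30% and not every replicate reaching it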;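 note: 0% = neutral control wells and 100% = L-leucinethiol positive control wells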
FGF22 binding = binders of human FGF22 protein, primary screen, FGF22 synaptogenesis inhibitor project, biophysical, thermal shift, single point; Fibroblast growth factor 22 (Homo sapiens), Q9HCT0; recombinant FGF22 thermal shift, SYPRO orange fluorescence; percent of sucrose octasulfate shift, DMSO zero; activity (Tm shift, normalised), % at 9.99 µM; 1.5% of 340,000 active; AID 651658, 2012;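 active = mean Tm shift, scaled 0 neutral to 100 positive control, at about 1.3% or above, every replicate too, limit read from the data; inconclusive = no clear call, values can overlap the other calls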
DENV2 CPE rescue = inhibitors of DENV2 cytopathic effect, primary screen, cell-based, plate reader, single concentration; DENV2-infected cells, cytopathic effect rescue; CPE inhibition, % at 9.99 µM; 1.7% of 350,000 active; in the data active = CPE inhibition above about 20%, passing the limit was not always enough; inconclusive = no clear call, values can overlap the other calls; tested in BHK-21 cells;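 note: 0% = median of neutral control wells and 100% = median of positive control wells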
RAD52 inh = RAD52 DNA annealing inhibitors, primary screen, biochemical, FRET, single point, set 2; recombinant RAD52 DNA annealing, FRET fluorescence; 0.46% of 360,000 active; DNA repair protein RAD52 homolog (Homo sapiens), P43351; inhibition, % at 18.7 µM;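 active = every replicate showing at least 50% inhibition; inconclusive = mean inhibition at least 50% but not in every replicate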
The depositor's hits bear a star. An excerpt weighted towards active compounds, which were near 4% of everything screened.

How did C[C@@H]1CCCCO[C@@H](CN(C)CC2CCCCC2)[C@H](C)CN([C@@H](C)CO)C(=O)c2cc(NS(=O)(=O)c3ccc(F)cc3)ccc2O1 do in these assays?
MLL AF4-AF9 inh: 1.2; ERAP1 HTS inh: -1.9; FGF22 binding: 0.0; DENV2 CPE rescue: -13.2; RAD52 inh: 36.3

Results for O=C(NC(=S)Nc1cccc2ncccc12)c1ccco1 ?
MLL AF4-AF9 inh: -3.1; ERAP1 HTS inh: -6.0; FGF22 binding: -0.3; DENV2 CPE rescue: -0.4; RAD52 inh: 0.8

Results for Cc1ccc(F)cc1C(=O)N1CCCCC1c1cc(C(=O)NC(C)C)no1 (stereo not drawn) ?
MLL AF4-AF9 inh: 0.1; ERAP1 HTS inh: -6.4; FGF22 binding: -0.1; DENV2 CPE rescue: 56.1*; RAD52 inh: -12.2

Results for Cc1cc(C)nc(-n2ncc3c2CCCC3=O)n1 ?
MLL AF4-AF9 inh: -1.0; ERAP1 HTS inh: -1.0; FGF22 binding: 43.0*; RAD52 inh: -6.8

How did O=C(C[C@H]1CC[C@H](NC(=O)Nc2ccc(F)cc2)[C@@H](CO)O1)NCc1cccc(F)c1 do in these assays?
MLL AF4-AF9 inh: -1.9; ERAP1 HTS inh: -0.9; FGF22 binding: 0.0; DENV2 CPE rescue: 0.4; RAD52 inh: -8.9

What do the screens show for `COc1ccc(CN(C)C[C@H]2OCCCC[C@@H](C)Oc3ccc(NS(=O)(=O)c4ccc(OC)cc4)cc3C(=O)N([C@H](C)CO)C[C@@H]2C)cc1`?
FGF22 binding: -0.4; DENV2 CPE rescue: 1.1

Results for CN(C)CC(=O)N[C@H]1CC[C@@H](CCNC(=O)C2CCCCC2)O[C@H]1CO ?
MLL AF4-AF9 inh: -0.6; ERAP1 HTS inh: 3.0; FGF22 binding: -0.6; DENV2 CPE rescue: 1.4; RAD52 inh: -0.9

How did CN(C)S(=O)(=O)c1cccc(C(=O)OCC(=O)NCc2ccc3c(c2)OCO3)c1 do in these assays?
MLL AF4-AF9 inh: -1.6; ERAP1 HTS inh: 0.5; FGF22 binding: 42.9*; DENV2 CPE rescue: -7.1; RAD52 inh: -8.4

What do the screens show for `C[C@@H]1CN([C@H](C)CO)C(=O)c2cc(NS(C)(=O)=O)ccc2O[C@@H](C)CCCCO[C@@H]1CN(C)S(=O)(=O)c1ccc(F)cc1`?
MLL AF4-AF9 inh: 1.8; ERAP1 HTS inh: -4.7; FGF22 binding: -0.2; DENV2 CPE rescue: 18.9; RAD52 inh: 8.4

What do the screens show for `O=C(CSc1ncnc2sc(-c3ccccc3)cc12)NC1CCS(=O)(=O)C1` (stereo not drawn)?
MLL AF4-AF9 inh: -0.6; ERAP1 HTS inh: -2.4; FGF22 binding: 43.2*; DENV2 CPE rescue: 6.9; RAD52 inh: -14.2

Results for COc1ccc(-c2cn(-c3ccccc3)nc2CO)cc1 ?
MLL AF4-AF9 inh: -4.6; ERAP1 HTS inh: -1.6; FGF22 binding: -0.4; DENV2 CPE rescue: 2.5; RAD52 inh: -7.9

Results for C[C@@H]1CN([C@H](C)CO)S(=O)(=O)c2ccc(C#CC3CCCC3)cc2O[C@@H]1CN(C)C ?
MLL AF4-AF9 inh: 2.2; ERAP1 HTS inh: -5.7; FGF22 binding: -0.1; DENV2 CPE rescue: -2.5; RAD52 inh: 31.4

How did CC1(c2nnc(-c3ccncc3)o2)CC(c2ccc(F)cc2)=NO1 (stereo not drawn) do in these assays?
MLL AF4-AF9 inh: 33.9*; ERAP1 HTS inh: -0.4; FGF22 binding: -0.1; DENV2 CPE rescue: 10.8; RAD52 inh: -2.6

Results for COc1cc(-c2noc(C)c2/C=C/c2cccc([N+](=O)[O-])c2)cc(OC)c1OC ?
MLL AF4-AF9 inh: 7.3; ERAP1 HTS inh: 2.8; FGF22 binding: 0.2; DENV2 CPE rescue: 5.1; RAD52 inh: -13.6

What do the screens show for `CC(=O)N1[C@H](C(=O)N(C)C)[C@@H](CO)[C@@H]2Cn3c(ccc(-c4ccccc4F)c3=O)[C@@H]21`?
MLL AF4-AF9 inh: -1.4; ERAP1 HTS inh: -2.2; FGF22 binding: 0.5; DENV2 CPE rescue: 34.4*; RAD52 inh: -12.9

Results for COc1ccc(C2NC(=O)NC(C)=C2C(=O)Nc2cccc(C)c2C)cc1 (stereo not drawn) ?
MLL AF4-AF9 inh: -0.7; ERAP1 HTS inh: 2.3; FGF22 binding: 0.0; DENV2 CPE rescue: 60.1*; RAD52 inh: -5.6

How did CCc1nc2ccccc2c(C(=O)Oc2ccc(C(=O)OC)cc2)c1C do in these assays?
MLL AF4-AF9 inh: -6.3; ERAP1 HTS inh: -3.7; FGF22 binding: 43.9*; DENV2 CPE rescue: 7.7; RAD52 inh: -7.0

Screening data from PubChem BioAssay.
